Experimental data: PubChem BioAssay (EPA / NIEHS)
The source made the active and inactive calls. Rule for the calls: active = hit-call score of the fitted dose curve at least 0.9, where 1 is the maximum; inactive = score below 0.9.

Biological target: Nuclear respiratory factor 1 (Homo sapiens) (UniProt Q16656)
Test: ATG_NRF1_CIS: Attagene CIS-FACTORIAL HepG2 Assay for human Nuclear Respiratory Factor 1 (NRF1) Orphan Gene (AID 2282987)
Settings: HepG2 NRF1 cis-element reporter, Attagene multiplex; actives raise or lower the signal
Description: ATG_CIS is a cell-based, multiplexed-readout assay that uses HepG2, a human liver cell line, with measurements taken at 24 hours after chemical dosing in a 24-well plate.ATG_NRF1_CIS is one of 52 assay component(s) measured or calculated from the ATG_CIS assay. It is designed to make measurements of mRNA induction, a form of inducible reporter, as detected with fluorescence intensity signals by Reverse transcription polymerase chain reaction (RT-PCR) and Capillary electrophoresis technology.Data from the assay component ATG_NRF1_CIS was analyzed into 1 assay endpoint. This assay endpoint, ATG_NRF1_CIS, was analyzed with bidirectional fitting relative to DMSO as the negative control and baseline of activity. Using a type of inducible reporter, measures of mRNA for gain or loss-of-signal activity can be used to understand the reporter gene at the transcription factor-level as they relate to the gene NRF1. Furthermore, this assay endpoint can be referred to as a primary readout, because this assay has produced multiple assay endpoints where this one serves a reporter gene function. To generalize the intended target to other relatable targets, this assay endpoint is annotated to the dna binding intended target family, where the subfamily is nuclear respiratory factors.
Human liver HepG2 cells are transiently transfected with multiple reporter transcription units (MRTUs) in 6-well plates using FuGene 6 reagent (Roche; 3 ml FuGene/1 mg DNA). The MRTU constructs are regulated by a cis-regulating element (promoter). […] A major difference between the CIS and TRANS system is that in CIS activities of endogenous TFs are measured, whereas the TRANS assay evaluates changes in activities of exogenous, chimeric NR-Gal4 proteins. […] At the end of 24 hour incubation, total RNA was isolated using TriZol reagent (Invitrogen). The isolated RNA is then reverse-transcribed using oligo(dT) primer and Mo-MLV reverse transcriptase (Invitrogen) with DNAse I (Ambion) treatment for 30 min. The one-tenth of the produced cDNA was amplified by PCR using Taq DNA polymerase (Invitrogen) and two reporter sequence-specific primers. The PCR products were fluorescently labeled by primer extension with 6-arboxyfluorescein (6-FAM) 5'-labeled reporter sequence-specific primer (2 min at 95 C, 20 s at 68 C and 10 min at 72 C) and these products were digested with 5U of HpaI (New England Biolabs) for 2h at 37 C. The fragments were purified using Qiaquick PCR columns (Qiagen), analyzed on an ABI 3130xL genetic analyzer (Applied Biosystems) with peak positions identified by using a set of X-rhodamine (ROX)-labeled MapMarker1000 molecular weight standards (BioVentures). The raw capillary electrophoresis data was processed using Attagraph software (Attagene).

Chain of Nuclear respiratory factor 1 (Homo sapiens) (Q16656 whole entry, looked up): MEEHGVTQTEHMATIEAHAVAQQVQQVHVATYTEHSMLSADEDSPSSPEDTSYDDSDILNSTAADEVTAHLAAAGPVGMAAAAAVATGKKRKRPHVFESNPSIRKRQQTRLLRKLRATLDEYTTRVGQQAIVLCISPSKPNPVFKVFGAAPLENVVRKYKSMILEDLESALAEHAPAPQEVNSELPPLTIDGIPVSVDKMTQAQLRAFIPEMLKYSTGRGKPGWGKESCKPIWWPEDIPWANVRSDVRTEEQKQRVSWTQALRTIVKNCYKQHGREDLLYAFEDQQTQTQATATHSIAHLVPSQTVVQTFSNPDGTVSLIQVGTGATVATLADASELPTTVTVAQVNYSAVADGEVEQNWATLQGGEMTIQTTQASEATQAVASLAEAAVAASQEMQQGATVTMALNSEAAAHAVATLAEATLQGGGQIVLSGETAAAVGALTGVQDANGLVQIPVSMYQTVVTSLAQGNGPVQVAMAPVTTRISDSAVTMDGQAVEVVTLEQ

SMILES	outcome	AC50
CCCCCCCc1ccc(O)cc1	inactive	
OCC1CO1 (stereo not given)	inactive	
CCOS(=O)(=O)OCC	inactive	
O=C(O)C1C(C(=O)O)C2(Cl)C(Cl)=C(Cl)C1(Cl)C2(Cl)Cl (stereo not given)	inactive	
CC(C)(C)c1ccccc1OP(=O)(Oc1ccccc1)Oc1ccccc1	inactive	
N#Cc1c(-c2ccc(Cl)cc2)[nH]c(C(F)(F)F)c1Br	inactive	
CCCCOCCOP(=O)(OCCOCCCC)OCCOCCCC	inactive	
CC(Cl)CN(C)C (stereo not given)	inactive	
OCC(F)(F)OC(F)(F)C(F)(F)OC(F)(F)C(F)(F)OC(F)(F)CO	inactive	
O=P1(N(CCCl)CCCl)NCCCO1 (stereo not given)	inactive	
CC1=C(C(=O)Nc2ccccc2)S(=O)(=O)CCO1	inactive	
CC(O)C#N (stereo not given)	inactive	
CC(=O)c1ccc(-c2ccccc2)cc1	inactive	
[N-]=[N+]=[N-]	inactive	
Cc1c([N+](=O)[O-])cc2c(c1[N+](=O)[O-])C(C)(C)CC2(C)C	inactive	
O=C(O)C(F)(OC(F)(F)C(F)(F)C(F)(F)F)C(F)(F)F (stereo not given)	inactive	
C=CC(=O)OCC(F)(F)C(F)F	inactive	
Nc1cc2c3c(c1)C(c1ccccc1)=N[C@@H](NC(=O)c1cccnc1)C(=O)N3CC2	inactive	
CCC(C)(C)c1ccc(O)cc1	inactive	
CC(C)(C)OOC(C)(C)C	inactive	

SMILES	outcome	AC50
Cc1ccc2c(c1N)C(=O)c1ccccc1C2=O	inactive	
FC(F)(F)C(F)(C(F)(F)F)C(F)(F)C(F)(F)CC1CO1 (stereo not given)	inactive	
COP(=O)(CCC(=O)NCO)OC	inactive	
O=P(OCC(Br)CBr)(OCC(Br)CBr)OCC(Br)CBr (stereo not given)		18.6 µM (active)
Nc1ccc2ccccc2c1	inactive	
c1ccc2c(c1)Nc1ccccc1S2	inactive	
CCCCC(CC)COP(=O)(Oc1ccccc1)Oc1ccccc1 (stereo not given)		173 µM (active)
NNC(N)=S	inactive	
CC(C)(C)N(NC(=O)c1ccc(Cl)cc1)C(=O)c1ccccc1	inactive	
CCCCN(CCCC)N=O	inactive	
CC1(C)CN=C(NN=C(/C=C/c2ccc(C(F)(F)F)cc2)/C=C/c2ccc(C(F)(F)F)cc2)NC1		18 µM (active)
O=C(O)C=CC(F)(C(F)(F)F)C(F)(F)F	inactive	
Cn1[nH]nnc1=S	inactive	
O=[N+]([O-])c1ccccc1	inactive	
ClC(Cl)=C(c1ccc(Cl)cc1)c1ccccc1Cl	inactive	
CNC(=O)Oc1ccc(N(C)C)c(C)c1	inactive	
CCOP(=S)(S)OCC	inactive	
CCOP(=S)(NC(C)C)Oc1ccccc1C(=O)OC(C)C (stereo not given)	inactive	
CCCCOCC1CO1 (stereo not given)	inactive	
O=C(O)C(F)(F)OC(F)(F)C(F)(F)OC(F)(F)C(=O)O	inactive	
